This passage reports growth results from PubChem BioAssay (NCI).

The structures appear in SMILES notation. Values joined by “and” are separate entries in the source; they are usually repeats but may differ in a detail not shown here. Equal values may be shown once. Compounds without any hit were thinned out: in the full panel of roughly 83,000, 20% have a hit.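 48-hour exposure, single concentration, 96-well plates; percent growth endpoint where 0 means no net growth. Active: below 10.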 Values without a mark were called inactive. Active and inactive are the calls of the source.

The test system of this test is MDA-MB-468 breast. The experiment in a line: NCI-60 one-dose screen, 48 h (100 = growth as untreated, 0 = no growth, -100 = all killed). The settings on record: 10 µM unless noted.

Consider `CC(=O)Oc1ccc(Nc2c3ccccc3nc3ccccc23)cc1`, for which the growth was -25.6% (active).

Consider `N#Cc1ccc(OCc2nc(N)nc(N)c2-c2ccc(Cl)c(Cl)c2)cc1`, for which the growth was 35.4%.

For `O=S1(=O)c2ccccc2Oc2ccccc21`, the growth was 96.4%.

With `O=C1NC(=O)c2ncccc21`, the growth was 93.8%.

`COc1ccc2c(c1)nnn1c3ncccc3c(N=O)c21`: the growth was -87.8% (active).

As to `CCNc1cc2c(cc1Br)-c1ccccc1C2=O`, the growth is 50.2%.

As to `C=C1CC[C@@]2(C#N)[C@H]3[C@H](CC[C@@H]2C)[C@@H](C)C[C@@H](CC(C)(C)C#N)[C@H]13`, the growth was 59.7%.

Consider `COCCCNc1nc(NC(=O)c2cc(OC)cc(OC)c2)cc(-c2cccnc2)n1`, for which the growth is 94.8%.

With `COc1ccc(-n2ncc3c2ccc2cc(S(=O)(=O)c4ccccc4)c(=O)n(C)c23)cc1`, the growth was 94.5%.

In the case of `CCOC(=O)c1cc(C(=O)c2ccc(OC)c(OC)c2)n2ccncc12`, the growth was 99.5%.

With `O=C(N=c1n(-c2ccccc2)nc2n1CCN2C1=NCCN1)c1ccc(Cl)cc1`, the growth is 50.3%.

With `FC(F)(F)c1cccc(-n2nnc3cnc(Nc4ccc(N5CCCCC5)cc4)nc32)c1`, the growth was 68.7%.

In the case of `CCN1CCN(c2nc(NNC(=O)c3ccccc3)nc(N3CCN(C(c4ccccc4)c4ccccc4)CC3)n2)CC1`, the growth was 7.71% (active).

As to `COc1ccc(S(=O)(=O)NCCCNc2nccc(-n3ccc4cccnc43)n2)cc1`, the growth was 76.2%.

With `CSc1nc2nc3c(c(-c4ccc(C)cc4)c2c(=O)[nH]1)CN(C)C/C3=C\c1ccc(C)cc1`, the growth was 74.7%.

Turning to `Cc1c2cnccc2c(C)c2c1oc1ccccc12`, the growth is 82.6%.

As for `CCNCCNc1cc(C2CCCC2)c(C#N)c2nc3ccccc3n12`, the growth was -25.5% (active).

Take `O=c1cc(CSc2nnc(SCc3cc(=O)oc4c3ccc3ccccc34)o2)c2ccc3ccccc3c2o1`: the growth is 110%.

Consider `CC(CN1CCCCC1)NC(=O)c1scnc1-c1ccccc1` (centres undefined), for which the growth was 111%.

As to `CCN1CCN(Cc2ccc(NC(=O)Nc3cccc(-n4ccc5c(NC(=O)c6ccccc6)nccc54)c3)cc2C(F)(F)F)CC1`, the growth was 20.2%.

Take `CNS(=O)(=O)Oc1ccc(-c2ccc3occc3c2)cc1`: the growth was 91.7%.

Turning to `CS(=O)(=O)c1ccc(-n2nc(-c3ccc(Br)cc3)c3ccccc3c2=O)cc1`, the growth is 100%.

Take `C/C=C(/C(=O)NC(N)=O)C(C)C`: the growth was 117%.

In the case of `Cn1c(N)c(N=O)c(=O)n(C)c1=O`, the growth was 122% and 112%.

As for `CCOC(=O)C(Cc1ccccc1)n1c(O)c(/C=N/c2ncc(Cc3ccc(Cl)cc3Cl)s2)sc1=S` (centres undefined), the growth is -0.681% (active).

For `NC/C(=C/F)COc1ccc2nc(NCc3cccnc3)oc2c1`, the growth was 107%.

Take `C=C1C(=O)O[C@H]2[C@H]1CC/C(C(=O)Nc1ccc(OC)c(C(N)=O)c1O)=C\CC[C@@]1(C)O[C@@H]21`: the growth was 20.4%.

As to `CS(=O)(=O)c1ccc(-c2cc3c(oc2=O)-c2ccccc2OC3O)cc1` (centres undefined), the growth was 91.6%.

In the case of `CCCNc1ccc(C2=NCCCN2)cc1`, the growth was 87.9%.

Consider `Cc1cc(SC#N)cc(C(C)(C)C)c1O`, for which the growth is 105%.

As to `COc1cc(/C=C2\CCC/C(=C\c3cc(CN4CCCC4)c(O)c(OC)c3)C2=O)cc(CN2CCCC2)c1O`, the growth is 67.2%.

As to `O=C(Nc1ncc(Cc2cc(C(F)(F)F)ccc2Cl)s1)C(=S)N1CCOCC1`, the growth was 84.3%.

Regarding `O=C1N[C@@H]2[C@@H](O)[C@@H](O)[C@H](O)C[C@H]2c2cc3c(c(O)c21)OCCO3`, the growth was -27.2% (active).

In the case of `N#Cc1c(-c2ccccc2)nc(SCC(=O)N2CCOCC2)[nH]c1=O`, the growth was 108%.
